ELG1 DNA repair: inhibitors of ELG1-dependent DNA repair in HEK293T cells | HEK293T ELG1-luciferase reporter, luminescence, 16 h; DNA damage induced by 5-fluorouridine | Potency, µM (series often up to 46.1 µM), without a hit: at the top dose activity change, negative = inhibition, actives largely listed as inhibitors | 330,000 compounds, 2.3% hits; note: % is set by controls: 0 for no effect and ±100 for the full control effect; nearly all actives have a fitted effect of over 55% in size
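Overnight (16 hr) co-exposure of 2,000 cells/well to 5-fluorouridine and compound at 37 °C preceded detection. Luciferase was quantified via ONE-Glo luminescence; loss of signal denotes inhibition.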
SW480 rerep: induces DNA re-replication in SW480 colon adenocarcinoma cells; AID 624297; SW480 DNA re-replication, Hoechst DNA content imaging, 48 h; Potency, µM (doses to about 46.1 µM), inactives show top-dose re-replication activation, usual class: activators; 340,000 compounds, 1.8% hits; note: % of control where 0% means no effect; nearly all actives have a fitted effect of over 55% in size
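Per well, 250 cells were exposed to pinned compound for 48 hr. Nuclear DNA was visualised with Hoechst (40 min, 37 C) and total object intensity recorded by fluorescence scanning.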
KB-3-1 tox: KB-3-1 parental cell cytotoxicity. Potency, µM (highest dose often 46.1 µM), hits mostly cytotoxic. AID 1347075. KB-3-1 viability, CellTiter-Glo ATP luminescence, 72 h. 400,000 compounds, 1.4% hits; note: % is set by controls: 0 for no effect and ±100 for the full control effect; nearly all actives have a fitted effect of over 60% in size
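KB-3-1 cells, DMEM (no phenol red) + 10% FBS; compound by pin transfer, 72 h, 37 °C. Readout: CellTiter-Glo luminescence after 10 min. Data normalized, curve-fitted.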
MCF10A rereplic: DNA re-replication induction in MCF 10a cells; AID 624296; MCF 10A DNA re-replication, Hoechst nuclear intensity, 48 h; Potency, µM (titrated, usually from 46.1 µM), without a hit: at the highest dose activity, positive = re-replication, hits mostly activators; 350,000 compounds, 2.9% hits; note: % of control where 0% means no effect; nearly all actives have a fitted effect of over 50% in size
KB-V1 MDR tox: kills drug-selected multidrug resistant KB-V1 cells; AID 1347076; Potency, µM (top dose mostly 46.1 µM), usual class: cytotoxic; KB-V1 MDR cells viability, CellTiter-Glo, 72 h; 400,000 compounds, 3.4% hits; note: % is set by controls: 0 for no effect and ±100 for the full control effect; nearly all actives have a fitted effect of over 60% in size
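Following 72 h at 37 degrees C with compound, KB-V1 cell viability was read by CellTiter-Glo luminescence, medium being phenol-red-free DMEM plus 10% FBS; concentration-response parameters came from normalized, curve-fitted qHTS data.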
* = called active by the depositor; i = inactive; ? = inconclusive; . = not tested or not shown; ! = not confirmed by another sample; [ ] = another dose, or the depositor's remark. Sampled rows, rich in hits. Any-hit rate of the full collection: about 8.2%. Calls come from the whole dose curve; as a rule, active = well fitted curve in the direction sought with a large enough effect; inconclusive = small, poorly fitted or top-dose-only effect, or another doubt; inactive = no such curve, though single readings can be large; an effect the other way counts as inactive or inconclusive. Potency is the fitted concentration of half-maximal effect.

SMILES	ELG1 DNA repair	SW480 rerep	KB-3-1 tox	MCF10A rereplic	KB-V1 MDR tox
CCC(C)Sc1ccc(-c2nc3ccc(Cl)cn3c2NCc2ccccc2)cc1 (stereo not drawn)	?	15%	i	12µM*	i
COc1cccc(OC)c1C(=O)NCc1ccco1	.	.	i	.	i
CCOC(=O)c1[nH]c2ccccc2c1NC(=O)c1c(F)cccc1F	.	.	i	.	i
Cc1oc2c(O)c(O)ccc2c(=O)c1-c1cnn(-c2ccccc2)c1	?	?	i	20%	3.7µM*
CCOC(=O)[C@]12CCC=C1N(Cc1ccc(Cl)cc1Cl)C(=O)[C@H](CC(=O)NCc1ccccc1)C2	.	.	i	.	?
O=C(N/N=C/c1cc(Cl)ccc1O)c1cccnc1	?	1.3µM*	?	?	i
O=C(Cn1cncn1)N/N=C/c1ccccc1O	?	?	i	18%	i
COc1ccc(-c2cc(C(=O)NN)[nH]n2)cc1OC	13%	?	i	?	i
O=C(CCCN1C(=O)/C(=C\c2ccccc2)SC1=S)N1CCOCC1	18µM*	?	.	?	.
CCc1nc2c(OCc3ccccc3)cccn2c1N(C)C(C)=O	.	.	i	.	i
CCOc1ccc2nc(NC(=O)c3cc(=O)c4ccc(C)cc4o3)sc2c1	.	.	i	.	?
Cc1ccc(N=C2NC(=O)/C(=C/c3cccn3C)S2)cc1C	?	?	?	15µM*	?
COc1ccc(NS(=O)(=O)c2ccc3ccccc3c2)c2ncccc12	-15%	15µM*	?	?	i
Cc1cc2ncc(C(N)=O)cn2n1	3%	4.1µM*	i	29%	i
COc1cccc(-c2cc(C(=O)Nc3cc(C)n(Cc4ccc(Cl)cc4)n3)no2)c1	?	?	i	?	?
COc1ccc(OC)c(CNc2ncnc3onc(-c4ccc(Cl)cc4)c23)c1	.	.	5.8µM*	.	8.2µM*
CC1=C(C(=O)N2CCCCCC2)CC(CC(=O)NCCc2ccccn2)C(=O)N1Cc1ccc(F)cc1 (stereo not drawn)	.	.	i	.	i
CC1(C)Cc2c(c(N3CCCC3)nc3sc4c(N5CCN(CCO)CC5)ncnc4c23)CO1	8.2µM*	?	i	1%	?
COc1ccc(Cn2c(=N)c(C(=O)NCC3CCCO3)cc3c(=O)n4ccccc4nc32)cc1 (stereo not drawn)	-15%	?	i	15µM*	i
C[C@H]1CN([C@@H](C)CO)C(=O)c2cc(NC(=O)Cc3ccccc3)ccc2O[C@H]1CN(C)Cc1ccccc1	13%	-3%	i	9%	i
CC(=O)N(C[C@@H](C)C(=O)O)c1c(I)cc(I)c(N)c1I	.	-5%[20.6 µM]	.	9%[20.6 µM]	.
CC(C)(C)C1CCC(=O)N(CCSc2ccccc2)CC1 (stereo not drawn)	?	30%	i	?	?
Cc1ccc(C)c(Cn2c(=O)cc(C)c3c(C)nn(C)c32)c1	.	.	i	.	?
Cn1c(NCCCCO)nc2c1c(=O)n(Cc1ccc(Cl)cc1)c(=O)n2C	.	.	i	.	i
O=C1C=C(Nc2ccccc2C(=O)O)c2ccccc2C1=O	26µM*	36%	i	30%	i
SMILES	ELG1 DNA repair	SW480 rerep	KB-3-1 tox	MCF10A rereplic	KB-V1 MDR tox
COc1ccc(OCc2nn3c(Cn4cnc5ccccc54)nnc3s2)cc1	23µM*	14%	i	-9%	?
O=C1C(C=Nc2ccccc2)=C(O)c2ccccc21	?	-6%	i	-3%	i
CNC(=S)N/N=C/c1ccc(-c2ccc(Cl)c([N+](=O)[O-])c2)o1	?	0%	i	?	i
CCOc1cccc(CNCCO)c1OCc1ccc(Cl)cc1Cl	-14%	?	i	?	i
CCCNS(=O)(=O)c1ccc(CCC(=O)Nc2ccc3c(c2)OCCO3)cc1	-2%	1%	i	-23%	i
COc1ccc(C(=O)/C=C2/C(=O)Nc3ccccc32)c(OC)c1	0%	?	?	23µM*	?
CCOc1ccccc1CNS(=O)(=O)c1ccc(-c2cnc(C3CC3)o2)cc1	-15%	?	1.2µM*	1.3µM*	1.5µM*!
COc1ccc2c(c1)CCc1c-2nc2ccccc2c1N1CCOCC1	6%	?	?	16µM*	?
CC1=CC2=NC(=O)/C(=C\c3ccc(-c4cccc(Cl)c4)o3)C(=N)N2O1	?	18%	4.1µM*	14%	?
CCN1CCN(c2ccc(NC(=O)c3cccc(S(=O)(=O)N4CCCC4)c3)cc2)CC1	12%	2%	i	?	?
O=C(CCn1c(SCC(=O)NCc2ccco2)nc2ccccc2c1=O)NCCc1ccccc1	-17%	-7%	i	-2%	21µM*
CCc1nc(SCC(=O)Nc2nnc(CC)s2)c2c(=O)n(C)c(=O)n(C)c2n1	16µM*	5%	i	5%	i
S=c1[nH]ncn1/N=C/c1ccco1	.	.	i	.	i
Cc1cccc(C)c1Nc1c(-c2ccc(N3CCOCC3)cc2)nc2cnccn12	-1%	?	i	23µM*	i
CC(=O)Oc1ccc(Cn2c(C)c(C(=O)NCc3ccccc3C(F)(F)F)sc2=O)cc1	.	.	i	.	?
CCC(c1nnnn1C1CCCCC1)N1CCN(C(=O)c2ccco2)CC1 (stereo not drawn)	0%	8%	i	2%	i
COc1ccc([N+](=O)[O-])cc1NC(=O)Nc1cccc(Cl)c1	?	?	5.2µM*	0%	2.9µM*
Cc1c(Cc2ccccc2)c(=O)oc2cc(O)ccc12	-8%	?	i	11%	i
CCOC1=C2CN(S(=O)(=O)c3ccc(C)cc3)[C@H](c3cccc(Cl)c3)C[C@@H]2N(S(=O)(=O)c2ccccc2[N+](=O)[O-])[C@H](c2ccccc2)C1	.	.	i	.	i
O=[N+]([O-])c1c(NCCO)cc(N2CCCCC2)c2nonc12	8%	2%	i	-2%	i
COc1ccccc1N1CCN(C(=O)c2ccc3[nH]c(C)c(C)c3c2)CC1	?	2.3µM*	1.6µM*	?	4.6µM*
COc1cc2[nH]c(C)c(-c3ccccc3)c(=O)c2cc1Cl	.	.	?	.	i
O=C(Cc1ccccc1F)Nc1cccc(S(=O)(=O)N2CCOCC2)c1	-10%	4%	i	-16%	i
Cc1ccc(NC(=O)c2cc(NC(=O)c3ccco3)ccc2N2CCOCC2)cc1Cl	16µM*	-6%	i	2%	?
Cc1ccc(S(=O)(=O)C(CNC(=O)COc2ccccc2)c2ccco2)cc1 (stereo not drawn)	.	.	i	.	i
